The values below come from PubChem BioAssay (NCI).

Holding throughout (experiment): NCI-60 one-dose screen, 48 h (100 = growth as untreated, 0 = no growth, -100 = all killed)
Test [1] has as its system RPMI-8226 leukemia. As to conditions: 10 µM unless noted.
For test [2], the system named is OVCAR-8 ovarian. As to conditions: 10 µM unless noted.
Test [3] deals with OVCAR-5 ovarian. As to conditions: 10 µM unless noted.
For test [4], the system named is OVCAR-4 ovarian. As to conditions: 10 µM unless noted.
Test [5] deals with IGROV1 ovarian. The conditions noted are these: 10 µM unless noted.
Test [6] deals with OVCAR-3 ovarian. As to conditions: 10 µM unless noted.
Test [7] deals with HS 578T breast. As to conditions: 10 µM unless noted.
Test [8] has as its system NCI/ADR-RES ovarian. As to conditions: 10 µM unless noted.
In test [9] the test system is T-47D breast. As to conditions: 10 µM unless noted.
Test [10] relates to BT-549 breast. As to conditions: 10 µM unless noted.
Test [11] has as its system MDA-MB-435 melanoma. The conditions noted are these: 10 µM unless noted.
For test [12], the system named is SW-620 colon. As to conditions: 10 µM unless noted.
Test [13] relates to MCF7 breast. As to conditions: 10 µM.
Test [14] concerns HCT-116 colon. As to conditions: 10 µM unless noted.
Test [15] has as its system HCC-2998 colon. The conditions noted are these: 10 µM unless noted.
For test [16], the system named is KM12 colon. As to conditions: 10 µM unless noted.

Compounds without any hit were thinned out: in the full panel of roughly 83,000, 20% have a hit.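 In brief: 96-well plates, 48 h treatment, single concentration, percent growth endpoint.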 A number with no mark means an inactive call. Active and inactive are the calls of the source. How the source made its calls: active means growth percent below 10; inactive means the rest.

Take `C=C1C(=O)O[C@H]2[C@H]1CC/C(COC(=O)/C=C\C(=O)O)=C\CC[C@@]1(C)O[C@@H]21`: the growth in test [1] was 114%; in test [2], 101%; in test [3], 93.8%; in test [4], 113%; in [5] it was 107%; in [6] it was 113%. In addition, the growth in [7] is 103%; in test [8] it was 101%; in test [9] it was 100%; in [10] it was 103%; in [11] it was 107%; in [12], 105%. The growth in test [13] was 94.3%; in test [14], 109%; in [15], 104%; in test [16] it was 106%.

With `CCN1C(=O)N(c2ccccc2)C2NN=c3s/c(=C4\C(=O)N(C(C)C)c5ccccc54)c(=O)n3C21` (centres undefined), the growth in test [1] is 32%; in test [2], 31.6%; in [3] it was 45.3%; in test [4], 45.8%; in test [5] it was 28.5%; in [6] it was 1.06% (active). Moreover, the growth in [7] was 24.6%; in test [8] it was 15.7%; in [9] it was 53.8%; in test [10], 12.7%; in [11], -21.2% (active); in test [12], 35.2%. Besides, the growth is 20.6% in [13], 4.19% (active) in test [14], 33.4% in test [15] and 14.5% in [16].

For the molecule `C=CCN1C(=O)/C(=c2\sc3n(c2=O)NC2C(N=3)N(CC)C(=O)N2CC)c2ccccc21` (centres undefined), the growth was 66.1% in test [1]; 48.2% in test [2]; 44.2% in test [3]; 39.2% in [4]; 34.2% in test [5]; 22.5% in test [6]. The growth was 29.4% in test [7]; 18.7% in test [8]; 54.4% in test [9]; 48.6% in test [10]; -7.64% (active) in test [11]; 34.3% in test [12]. Further, the growth in test [13] is 34.3%; in test [14] it was 14.8%; in test [15], 38%; in test [16], 24.5%.

Regarding `COc1cccc(/C(C#N)=C/c2nc3c(N4CCOCC4)nc(Cl)nc3n2C)c1`, the growth in [1] was -23.5% (active); in test [2] it was 9.5% (active); in test [3], -37.6% (active); in [4] it was -65.9% (active); in test [5], -29.8% (active); in test [6], -78.7% (active). In addition, the growth was -7.18% (active) in test [7]; 25.9% in test [8]; -44.5% (active) in test [9]; -77% (active) in test [10]; -80.2% (active) in test [11]; -72% (active) in test [12]. Also, the growth was -44.1% (active) in [13], -72.9% (active) in [14], 20% in test [15] and 16.2% in test [16].

On to `CN1C(=O)N(C)C2Nn3c(s/c(=C\c4ccc(Cl)cc4Cl)c3=O)=NC21` (centres undefined), for which the growth in test [1] is 80.2%; in test [2] it was 69.3%; in test [3] it was 63.5%; in test [4], 67.6%; in test [5], 60.5%; in [6] it was 30.7%. Further, the growth is 66.9% in [7]; 35.6% in test [8]; 69.7% in [9]; 93.9% in [10]; 8.74% (active) in test [11]; 63.1% in [12]. In addition, the growth was 45.4% in test [13], 43.9% in test [14], 86.5% in test [15] and 28.7% in test [16].

In the case of `Cc1c(-c2csc(-n3nc(C(F)(F)F)cc3C(F)(F)F)n2)no[n+]1[O-]`, the growth in test [1] is 97.2%; in [2] it was 99.2%; in test [3] it was 99.2%; in test [4] it was 87.4%; in [5], 102%; in [6] it was 114%. For the same molecule, the growth is 98.2% in [7]; 105% in test [8]; 87.5% in [9]; 102% in test [10]; 99.2% in [11]; 104% in [12]. Moreover, the growth in [13] is 85.1%; in [14], 93.1%; in [15] it was 112%; in [16], 104%.

For `O=C(Cn1cc(COc2ncnc3c2cnn3-c2ccccc2)nn1)Nc1cccc2ccccc12`, the growth in test [1] is 93.7%; in test [2] it was 87.9%; in test [3] it was 98.4%; in [4] it was 76.9%; in test [5], 102%; in [6], 109%. Moreover, the growth in [7] is 85.1%; in test [8], 94.8%; in [9] it was 87.1%; in test [10] it was 99.5%; in test [11], 94%; in test [12] it was 99.1%. Moreover, the growth in [13] was 85%; in test [14], 102%; in [15], 104%; in test [16], 93.8%.

`Cc1cccc2c(=O)c3c(sc12)c(NCCCNCCO)nc1ccccc13`: the growth in test [1] was -26.5% (active); in [2], 45.4%; in test [3] it was 74.4%; in test [4], 54.3%; in [5], 15.1%; in test [6], 64.5%. Further, the growth in test [7] is 45.4%; in [8], 60.5%; in test [9], 62.7%; in test [10] it was 73%; in test [11] it was 29.5%; in test [12] it was -51.6% (active). Besides, the growth was -61% (active) in test [13], -30.3% (active) in test [14], 12.7% in test [15] and 33.6% in [16].

In the case of `NCCOc1ccccc1/C=C1\c2ccccc2-c2ccc([N+](=O)[O-])cc21`, the growth in test [1] was -48.6% (active); in test [2] it was -38.7% (active); in [3], 22.3%; in test [4], 30.3%; in [5] it was 23.8%; in test [6] it was -49.8% (active). The growth in [7] is 26.3%; in test [8], 23.5%; in test [9], 12.5%; in [10], 84.8%; in [11] it was -53.8% (active); in [12] it was -82.4% (active). For the same molecule, the growth is -60.9% (active) in test [13], -95.3% (active) in test [14], -53.3% (active) in test [15] and -59.9% (active) in test [16].
